# Measured values as given in the supplement of paper PMC4022240.
# ± gives the standard deviation.
# T1: HaloTag-ATRX ADD domain (163-292)
# T1 chain: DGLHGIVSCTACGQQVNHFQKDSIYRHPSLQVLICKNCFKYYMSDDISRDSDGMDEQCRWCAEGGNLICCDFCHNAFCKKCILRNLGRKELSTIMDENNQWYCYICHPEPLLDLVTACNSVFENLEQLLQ
# Tests used:
# Test in all cases: peptide microarray binding signal (635 nm), min-max normalized on array (fraction of array maximum); higher = stronger binding
# [1] = target: T1, HaloTag-ATRX ADD domain (163-292)
# How it was run: (§1)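 Histone 13-mer peptide–cellulose conjugates were printed in triplicate on nitrocellulose with a Cy3 tracer, then blocked overnight at 4°C. Arrays were probed for 1 h at 4°C with biotin-labelled HaloTag reader fusions (10 nM to 1 μM) plus streptavidin-Alexa Fluor 647, or with rabbit histone antibodies (1:10,000 to 1:2,000) plus anti-rabbit Alexa 647. An Axon GenePix 4000B scanned 635 nm for signal and 532 nm for misprints. Binding signal is the triplicate-spot mean intensity, min-max scaled per library.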
# [2] = target: HaloTag-ING2 PHD (mouse Ing2 200-280)
# How it was run: as §1
# [3] = target: anti-H3K4me3 antibody ab8580
# How it was run: as §1
# [4] = target: anti-H3K9me3 antibody ab8898
# How it was run: as §1
# [5] = peptide region: H4 38-50, peptide modifications: H4K44ac H4R45me1, binder concentration: 1:2,000 dilution
# [6] = peptide region: H4 38-50, peptide modifications: H4K44ac H4R45me1, binder concentration: 1:10,000 dilution
# [7] = peptide region: H4 16-28, peptide modifications: H4R19me2s, binder concentration: 1:2,000 dilution
# [8] = peptide region: H4 16-28, peptide modifications: H4R23me2s, binder concentration: 1:2,000 dilution
# [9] = peptide region: H4 38-50, peptide modifications: H4K44ac, binder concentration: 1:2,000 dilution
# [10] = peptide region: H4 38-50, peptide modifications: H4K44ac, binder concentration: 1:10,000 dilution
# [11] = peptide region: H4 38-50, peptide modifications: H4K44me1, binder concentration: 1:2,000 dilution
# [12] = peptide region: H4 38-50, peptide modifications: H4K44me1, binder concentration: 1:10,000 dilution
# [13] = peptide region: H4 16-28, peptide modifications: H4R19me2s H4K20me3, binder concentration: 1:2,000 dilution
# [14] = peptide region: H4 16-28, peptide modifications: H4R19me2s H4K20me3, binder concentration: 1:10,000 dilution
# [15] = peptide region: H4 16-28, peptide modifications: H4R19me2a H4K20me2, binder concentration: 1:2,000 dilution
# [16] = peptide region: H4 16-28, peptide modifications: H4R19me2a H4K20me2, binder concentration: 1:10,000 dilution
# [17] = peptide region: H4 38-50, binder concentration: 1:2,000 dilution
# [18] = peptide region: H4 38-50, binder concentration: 1:10,000 dilution
# [19] = peptide region: H4 38-50, peptide modifications: H4K44me1 H4R45cit, binder concentration: 1:2,000 dilution
# [20] = peptide region: H4 38-50, peptide modifications: H4K44me1 H4R45cit, binder concentration: 1:10,000 dilution
# [21] = peptide region: H4 16-28, peptide modifications: H4R19me1 H4K20me2, binder concentration: 1:2,000 dilution
# [22] = peptide region: H4 16-28, peptide modifications: H4R19me1 H4K20me2, binder concentration: 1:10,000 dilution
# [23] = peptide region: H4 38-50, peptide modifications: H4K44me1 H4R45me1, binder concentration: 1:2,000 dilution
# [24] = peptide region: H4 38-50, peptide modifications: H4K44me1 H4R45me1, binder concentration: 1:10,000 dilution
binder,measurement,setting,value
ARRGGVKRISGLI [H4 38-50 A R R G G V Kac Rme I S G L I],peptide microarray binding signal,"[1]; peptide region: H4 38-50, peptide modifications: H4K44ac H4R45me1, binder concentration: 50 nM",0.0131 ± 0.00062
same,peptide microarray binding signal,"[1]; peptide region: H4 38-50, peptide modifications: H4K44ac H4R45me1, binder concentration: 500 nM",0.01695 ± 5.7e-05
same,peptide microarray binding signal,"[2]; peptide region: H4 38-50, peptide modifications: H4K44ac H4R45me1, binder concentration: 10 nM",0.0235 ± 0.0022
same,peptide microarray binding signal,"[2]; peptide region: H4 38-50, peptide modifications: H4K44ac H4R45me1, binder concentration: 100 nM",0.048 ± 0.0095
same,peptide microarray binding signal,[3]; [5],0.00338 ± 0.00048
same,peptide microarray binding signal,[3]; [6],0.00685 ± 0.0005
same,peptide microarray binding signal,[4]; [5],0.00296 ± 0.00039
same,peptide microarray binding signal,[4]; [6],0.00306 ± 4.5e-05
KRHRKVLRDNIQG [H4 16-28 K R H Rme2s K V L R D N I Q G],peptide microarray binding signal,"[1]; peptide region: H4 16-28, peptide modifications: H4R19me2s, binder concentration: 500 nM",0.000524 ± 1.4e-05
same,peptide microarray binding signal,"[2]; peptide region: H4 16-28, peptide modifications: H4R19me2s, binder concentration: 100 nM",0
same,peptide microarray binding signal,[3]; [7],0.000491 ± 9.2e-05
same,peptide microarray binding signal,[4]; [7],3.02e-05 ± 3.4e-07
KRHRKVLRDNIQG [H4 16-28 K R H R K V L Rme2s D N I Q G],peptide microarray binding signal,"[1]; peptide region: H4 16-28, peptide modifications: H4R23me2s, binder concentration: 500 nM",0.000333 ± 1.9e-05
same,peptide microarray binding signal,"[2]; peptide region: H4 16-28, peptide modifications: H4R23me2s, binder concentration: 100 nM",0.000354 ± 1.5e-05
same,peptide microarray binding signal,[3]; [8],0.000849 ± 0.00028
same,peptide microarray binding signal,[4]; [8],1.51e-05 ± 1.7e-07
ARRGGVKRISGLI [H4 38-50 A R R G G V Kac R I S G L I],peptide microarray binding signal,"[1]; peptide region: H4 38-50, peptide modifications: H4K44ac, binder concentration: 50 nM",0.00298 ± 0.00042
same,peptide microarray binding signal,"[1]; peptide region: H4 38-50, peptide modifications: H4K44ac, binder concentration: 500 nM",0.002238 ± 1.9e-05
same,peptide microarray binding signal,"[2]; peptide region: H4 38-50, peptide modifications: H4K44ac, binder concentration: 10 nM",0.00477 ± 0.00013
same,peptide microarray binding signal,"[2]; peptide region: H4 38-50, peptide modifications: H4K44ac, binder concentration: 100 nM",0.00751 ± 0.00045
same,peptide microarray binding signal,[3]; [9],0.00347 ± 0.0006
same,peptide microarray binding signal,[3]; [10],0.00251 ± 5.9e-05
same,peptide microarray binding signal,[4]; [9],0.00142 ± 3.6e-05
same,peptide microarray binding signal,[4]; [10],0.00138 ± 4.9e-05
ARRGGVKRISGLI [H4 38-50 A R R G G V Kme R I S G L I],peptide microarray binding signal,"[1]; peptide region: H4 38-50, peptide modifications: H4K44me1, binder concentration: 50 nM",0.00765 ± 0.00015
same,peptide microarray binding signal,"[1]; peptide region: H4 38-50, peptide modifications: H4K44me1, binder concentration: 500 nM",0.0147 ± 0.0013
same,peptide microarray binding signal,"[2]; peptide region: H4 38-50, peptide modifications: H4K44me1, binder concentration: 10 nM",0.01074 ± 8.4e-05
same,peptide microarray binding signal,"[2]; peptide region: H4 38-50, peptide modifications: H4K44me1, binder concentration: 100 nM",0.0234 ± 0.0011
same,peptide microarray binding signal,[3]; [11],0.00691 ± 0.00072
same,peptide microarray binding signal,[3]; [12],0.00719 ± 0.00029
same,peptide microarray binding signal,[4]; [11],0.00751 ± 0.0003
same,peptide microarray binding signal,[4]; [12],0.00703 ± 0.0019
KRHRKVLRDNIQG [H4 16-28 K R H Rme2s Kme3 V L R D N I Q G],peptide microarray binding signal,"[1]; peptide region: H4 16-28, peptide modifications: H4R19me2s H4K20me3, binder concentration: 50 nM",0.006019 ± 4.1e-05
same,peptide microarray binding signal,"[1]; peptide region: H4 16-28, peptide modifications: H4R19me2s H4K20me3, binder concentration: 500 nM",0.00524 ± 0.00012
same,peptide microarray binding signal,"[2]; peptide region: H4 16-28, peptide modifications: H4R19me2s H4K20me3, binder concentration: 10 nM",0.01444 ± 0.00013
same,peptide microarray binding signal,"[2]; peptide region: H4 16-28, peptide modifications: H4R19me2s H4K20me3, binder concentration: 100 nM",0.0125 ± 0.00075
same,peptide microarray binding signal,[3]; [13],0.0051 ± 0.00088
same,peptide microarray binding signal,[3]; [14],0.00451 ± 0.0013
same,peptide microarray binding signal,[4]; [13],0.00438 ± 0.0021
same,peptide microarray binding signal,[4]; [14],0.00663 ± 0.00022
KRHRKVLRDNIQG [H4 16-28 K R H Rme2a Kme2 V L R D N I Q G],peptide microarray binding signal,"[1]; peptide region: H4 16-28, peptide modifications: H4R19me2a H4K20me2, binder concentration: 50 nM",0.0248 ± 0.0013
same,peptide microarray binding signal,"[1]; peptide region: H4 16-28, peptide modifications: H4R19me2a H4K20me2, binder concentration: 500 nM",0.0149 ± 0.00068
same,peptide microarray binding signal,"[2]; peptide region: H4 16-28, peptide modifications: H4R19me2a H4K20me2, binder concentration: 10 nM",0.0209 ± 0.0011
same,peptide microarray binding signal,"[2]; peptide region: H4 16-28, peptide modifications: H4R19me2a H4K20me2, binder concentration: 100 nM",0.0188 ± 0.00076
same,peptide microarray binding signal,[3]; [15],0.00119 ± 1.7e-05
same,peptide microarray binding signal,[3]; [16],0.00348 ± 4.9e-05
same,peptide microarray binding signal,[4]; [15],0.00113 ± 8.4e-05
same,peptide microarray binding signal,[4]; [16],0.00427 ± 0.00011
ARRGGVKRISGLI [H4 38-50 A R R G G V K R I S G L I],peptide microarray binding signal,"[1]; peptide region: H4 38-50, binder concentration: 50 nM",0.00398 ± 0.00022
same,peptide microarray binding signal,"[1]; peptide region: H4 38-50, binder concentration: 500 nM",0.00614 ± 6.4e-05
same,peptide microarray binding signal,"[2]; peptide region: H4 38-50, binder concentration: 10 nM",0.003641 ± 3.4e-05
same,peptide microarray binding signal,"[2]; peptide region: H4 38-50, binder concentration: 100 nM",0.0105 ± 0.00039
same,peptide microarray binding signal,[3]; [17],0.000434 ± 8.7e-06
same,peptide microarray binding signal,[3]; [18],0.000913
same,peptide microarray binding signal,[4]; [17],0.000151 ± 1.6e-06
same,peptide microarray binding signal,[4]; [18],0.000634 ± 1.2e-05
ARRGGVKRISGLI [H4 38-50 A R R G G V Kme Rcit I S G L I],peptide microarray binding signal,"[1]; peptide region: H4 38-50, peptide modifications: H4K44me1 H4R45cit, binder concentration: 50 nM",0.00502 ± 0.00054
same,peptide microarray binding signal,"[1]; peptide region: H4 38-50, peptide modifications: H4K44me1 H4R45cit, binder concentration: 500 nM",0.0041 ± 5.8e-05
same,peptide microarray binding signal,"[2]; peptide region: H4 38-50, peptide modifications: H4K44me1 H4R45cit, binder concentration: 10 nM",0.00603 ± 0.00023
same,peptide microarray binding signal,"[2]; peptide region: H4 38-50, peptide modifications: H4K44me1 H4R45cit, binder concentration: 100 nM",0.00652 ± 0.0007
same,peptide microarray binding signal,[3]; [19],0.00106 ± 0.00014
same,peptide microarray binding signal,[3]; [20],0.0016 ± 2.7e-05
same,peptide microarray binding signal,[4]; [19],0.00074 ± 1.7e-05
same,peptide microarray binding signal,[4]; [20],0.00133 ± 2.3e-05
KRHRKVLRDNIQG [H4 16-28 K R H Rme Kme2 V L R D N I Q G],peptide microarray binding signal,"[1]; peptide region: H4 16-28, peptide modifications: H4R19me1 H4K20me2, binder concentration: 50 nM",0.00404 ± 8.4e-05
same,peptide microarray binding signal,"[1]; peptide region: H4 16-28, peptide modifications: H4R19me1 H4K20me2, binder concentration: 500 nM",0.00943 ± 0.001
same,peptide microarray binding signal,"[2]; peptide region: H4 16-28, peptide modifications: H4R19me1 H4K20me2, binder concentration: 10 nM",0.00847 ± 0.00051
same,peptide microarray binding signal,"[2]; peptide region: H4 16-28, peptide modifications: H4R19me1 H4K20me2, binder concentration: 100 nM",0.0223 ± 0.0015
same,peptide microarray binding signal,[3]; [21],0.00219 ± 0.0001
same,peptide microarray binding signal,[3]; [22],0.002 ± 4.9e-05
same,peptide microarray binding signal,[4]; [21],0.00116 ± 9e-05
same,peptide microarray binding signal,[4]; [22],0.00254 ± 0.00041
ARRGGVKRISGLI [H4 38-50 A R R G G V Kme Rme I S G L I],peptide microarray binding signal,"[1]; peptide region: H4 38-50, peptide modifications: H4K44me1 H4R45me1, binder concentration: 50 nM",0.0377 ± 0.00093
same,peptide microarray binding signal,"[1]; peptide region: H4 38-50, peptide modifications: H4K44me1 H4R45me1, binder concentration: 500 nM",0.0199 ± 0.00027
same,peptide microarray binding signal,"[2]; peptide region: H4 38-50, peptide modifications: H4K44me1 H4R45me1, binder concentration: 10 nM",0.0751 ± 0.0022
same,peptide microarray binding signal,"[2]; peptide region: H4 38-50, peptide modifications: H4K44me1 H4R45me1, binder concentration: 100 nM",0.031 ± 0.0006
same,peptide microarray binding signal,[3]; [23],0.00727 ± 0.00021
same,peptide microarray binding signal,[3]; [24],0.02163 ± 0.00021
same,peptide microarray binding signal,[4]; [23],0.0055 ± 9.8e-05
same,peptide microarray binding signal,[4]; [24],0.02058 ± 0.00019
